Source: PubChem BioAssay AID493194 (Broad Institute, 2011)
Results with a measured potency or affinity are listed apart. Inconclusive results are not listed. Calls of active or inactive are those of the source.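 The calls were made as follows: active = a valid curve of falling signal whose half-effect concentration is at most ten times the top tested dose; inconclusive = flat curve at 30 to 70% inhibition, or poor fit; inactive = signal rise, flat within 30%, or potency beyond limit.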

Biological target: Scavenger receptor class B member 1 (Mus musculus) (UniProt Q61009)
Test: mouse SR-BI DiI-HDL uptake blockers – ldlA[mSR-BI] cells, fluorescence, cherry pick, dose response (AID 493194);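 also: CHO cells lacking LDL receptor and overexpressing mouse SR-BI; cellular uptake of fluorescently labeled HDL measured as cell fluorescence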
Conditions: CHO ldlA[mSR-BI] DiI-HDL uptake fluorescence, 3 h; series mostly up to 35 µM

Scavenger receptor class B member 1 (Mus musculus), sequence (Q61009 whole entry, looked up): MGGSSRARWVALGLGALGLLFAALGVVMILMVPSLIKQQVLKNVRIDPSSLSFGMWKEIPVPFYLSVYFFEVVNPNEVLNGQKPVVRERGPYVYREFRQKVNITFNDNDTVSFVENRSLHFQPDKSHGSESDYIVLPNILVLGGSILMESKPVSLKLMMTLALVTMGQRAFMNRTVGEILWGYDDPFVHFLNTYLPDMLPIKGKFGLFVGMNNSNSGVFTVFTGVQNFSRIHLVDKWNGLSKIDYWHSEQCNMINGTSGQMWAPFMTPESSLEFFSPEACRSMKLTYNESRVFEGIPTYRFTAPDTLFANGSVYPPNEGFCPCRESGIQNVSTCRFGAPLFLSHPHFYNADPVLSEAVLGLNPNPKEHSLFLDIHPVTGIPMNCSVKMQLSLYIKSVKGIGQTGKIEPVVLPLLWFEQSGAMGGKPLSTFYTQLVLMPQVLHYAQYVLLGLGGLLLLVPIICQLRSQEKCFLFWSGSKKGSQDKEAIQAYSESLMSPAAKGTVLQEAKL

outcome, inactive:
O=C1C2CCCN2C(=O)N1CCCN1CCN(c2ccc([N+](=O)[O-])cc2)CC1 (centres undefined)
CCSCC1COC(c2cccn2Cc2ccc(C)cc2)=N1 (centres undefined)
COc1ccc2sc(-c3ccc(N(C)C)cc3)c(C#Cc3cncn3C)c2c1
CCC(C)n1ncn(-c2ccc(N3CCN(c4ccc(OCC5COC(Cn6cncn6)(c6ccc(Cl)cc6Cl)O5)cc4)CC3)cc2)c1=O (centres undefined)
CCC(C)NC(=O)Cn1cc(S(=O)(=O)N2CCN(c3ccccc3F)CC2)c2ccccc2c1=O (centres undefined)
CC1Cc2ccccc2N1CC(=O)Nc1ccc(N2CCOCC2)cc1 (centres undefined)
CCCC(=O)N1CCc2cc(-c3nc(N)sc3C)ccc21
CC(C)CN(CC(C)C)C(=O)COn1nnc2ccc(S(=O)(=O)N3CCOCC3)cc21
CCN(CC)C(=O)c1cccc(NC(=O)c2cc(C3CC3)nc3c2cnn3C(C)C)c1
O=C(Nc1cccc(NC(=O)c2ccccc2[N+](=O)[O-])c1)c1ccccc1Cl
COc1ccc(CN2CCN(C(=O)c3ccc(S(=O)(=O)NCc4ccco4)cc3)CC2)cc1F
COc1cc(NC(=O)C2CC(c3c(F)cccc3Cl)=NO2)c(OC)cc1Cl (centres undefined)
COc1cccc(-c2csc(N3CCN(C(=S)Nc4cccc(Cl)c4)CC3)n2)c1
CC(C)c1nnc(NC(=O)CCC(=O)N2CCN(C3c4ccccc4-c4ccccc43)CC2)s1
CCOC(=O)N1CCN(CC(O)COC2CC(C)CCC2C(C)C)CC1 (centres undefined)
COc1cc2c(cc1OC)-c1cc(OCc3ccccc3Cl)nc(=O)n1CC2
CCOc1ccc(NC(=O)CN2CCN(CC(=O)Nc3ccc(Cl)c(C(F)(F)F)c3)CC2)cc1
O=C(Nc1cccc(S(=O)(=O)N2CCOCC2)c1)C1CCN(S(=O)(=O)c2ccccc2)CC1
O=C(CCCC(=O)N(CC(=O)NC1CCCC1)C1CCCC1)Nc1ccccn1
O=C(c1ccc(S(=O)(=O)NCc2ccco2)cc1)N1CCN(Cc2ccc3c(c2)OCO3)CC1
COc1ccc(-c2nc(CN3CCN(c4ncnc5ccccc45)CC3)c(C)o2)c(OC)c1
COc1ccc(-c2nnc(SCC(=O)Nc3ncc(C(F)(F)F)cc3Cl)n2CC(C)C)cc1
COc1cc(-c2nnn(Cc3ccccc3C)n2)cc(OC)c1OC
COc1ccc(-c2nnn(CC(=O)N(C3CCCCC3)C(C)C(=O)NC3CCCC3)n2)cc1OC (centres undefined)
